From PubChem BioAssay (NCATS)
Inconclusive results are not listed. A call without a number means that no potency is given here. Activity calls are given as the source filed them. The call rests on the fitted dose curve; in most records, active means well fitted curve in the direction sought with a large enough effect; inconclusive means small, poorly fitted or top-dose-only effect, or another doubt; inactive means no such curve, though single readings can be large; an effect the other way counts as inactive or inconclusive.

How the values were obtained:
[1] = target: Metallo-beta-lactamase type 2 (Klebsiella pneumoniae) (UniProt C7C422); experiment: qHTS to identify inhibitors of the New Delhi Metallo-beta-lactamase (NDM): assay validation screen against the NCATS LOPAC Collection (AID 1794843);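 further: nitrocefin turnover by NDM-1 measured as 485 nm absorbance at plateau; series mostly up to about 38 µM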
Sequence of Metallo-beta-lactamase type 2 (Klebsiella pneumoniae) (C7C422 whole entry, looked up): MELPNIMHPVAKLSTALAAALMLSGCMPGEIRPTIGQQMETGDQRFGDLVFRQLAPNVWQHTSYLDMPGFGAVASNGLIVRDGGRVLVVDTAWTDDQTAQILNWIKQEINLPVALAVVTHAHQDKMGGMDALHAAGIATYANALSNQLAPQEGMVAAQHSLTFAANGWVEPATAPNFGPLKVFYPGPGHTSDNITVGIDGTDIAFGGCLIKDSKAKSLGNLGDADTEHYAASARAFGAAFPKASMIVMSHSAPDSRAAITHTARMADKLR
Procedure, shortened: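 NDM-1 at 2 nM final in 50 mM HEPES pH 7.0, 1 uM ZnSO4, 0.01% Tween20, preincubated with LOPAC compounds pinned in DMSO; 50 uM nitrocefin (stock) added. Hydrolysis read as absorbance at 485 nm in the plateau phase.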

[2] = target: Glutathione peroxidase 1 (Homo sapiens) (UniProt P07203); experiment: Primary qHTS Assay for Inhibitors of Recombinant Selenoprotein Glutathione Peroxidase 1 (GPX1) (AID 1845191); details: outcome: dose series up to 48.8 µM; further: nearly all actives have a fitted effect of over 65% in size
Sequence of Glutathione peroxidase 1 (Homo sapiens) (P07203 whole entry, looked up): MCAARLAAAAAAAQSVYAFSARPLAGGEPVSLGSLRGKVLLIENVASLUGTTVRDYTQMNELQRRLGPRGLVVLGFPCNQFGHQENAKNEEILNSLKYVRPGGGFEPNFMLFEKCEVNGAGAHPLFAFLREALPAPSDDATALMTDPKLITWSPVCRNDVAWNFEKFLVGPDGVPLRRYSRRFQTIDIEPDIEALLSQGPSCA
Procedure, shortened: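 Recombinant GPX1 (10 nM final) was preincubated with compound for 30 min at room temperature, then reacted with 1 mM GSH, 0.5 mM CHP, 0.5 mM NADPH and 100 nM glutathione reductase; NADPH fluorescence (340/450 nm) was read at 0 and 15 min.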

[3] = target: Phospholipid hydroperoxide glutathione peroxidase GPX4 (Homo sapiens) (UniProt P36969); experiment: Primary qHTS Assay for Inhibitors of Recombinant Selenoprotein Glutathione Peroxidase 4 (GPX4) (AID 1845192); further: nearly all actives have a fitted effect of over 65% in size
Sequence of Phospholipid hydroperoxide glutathione peroxidase GPX4 (Homo sapiens) (P36969 whole entry, looked up): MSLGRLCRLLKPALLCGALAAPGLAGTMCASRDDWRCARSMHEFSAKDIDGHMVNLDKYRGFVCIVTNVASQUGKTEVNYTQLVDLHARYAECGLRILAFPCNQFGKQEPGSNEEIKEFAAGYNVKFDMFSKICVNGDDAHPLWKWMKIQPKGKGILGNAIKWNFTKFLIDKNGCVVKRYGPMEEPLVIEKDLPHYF
Procedure, shortened: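 GR-coupled readout: 100 nM GR, 1 mM GSH, 0.5 mM NADPH; NADPH fluorescence (ex 340/em 450 nm) read at t=0 and after 15 min RT. GPX4 200 nM, preincubated 30 min with compound; substrate 0.5 mM CHP.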

[4] = Quantitative High-Throughput drug screen in 47 multiple myeloma cell lines against the NCATS MIPE library collection: FR4_PLB cell viability assay (AID 1918924; further: nearly all actives have a fitted effect of over 35% in size)
Procedure, shortened: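 Viability readout: CellTiter-Glo luminescence following 5 min room-temperature incubation with reagent. Prior exposure: 48 h, 37C, humidified 5% CO2, 500 cells per well.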

[5] = target: Luciferin 4-monooxygenase (Photinus pyralis) (UniProt P08659); experiment: Primary firefly luciferase (FLuc) qHTS assay for identification of artifact compounds. (AID 1845220); details: outcome: dose series up to 54.1 µM; further: series mostly up to about 54 µM; nearly all actives have a fitted effect of over 60% in size
Procedure, shortened: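 Reaction readout was CCD-imaged luminescence, taken 5 min after adding 10 nM purified firefly enzyme to compound-treated wells holding 10 uM luciferin and ATP in pH 7.6 buffer.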

[6] = Primary fluorescence-based thiol-reactive (MSTI) qHTS assay for identification of artifact compounds. (AID 1845221);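 further: series mostly up to about 54 µM; thiol-reactive compounds lower the probe fluorescence signal; nearly all actives have a fitted effect of over 65% in size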
Procedure, shortened: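 Compounds were incubated 1 h at room temperature in the dark with the MSTI probe (4 uM) in PBS pH 7.4, 2% DMSO. Signals were normalized between Acetyl-MSTI and MSTI.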

[7] = system: Nanoluciferase (engineered Oplophorus gracilirostris luciferase); experiment: Primary Nanoluciferase (NLuc) qHTS assay for identification of artifact compounds. (AID 1845222);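 further: NLuc secreted into diluted conditioned medium of S16 cells; series mostly up to about 54 µM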
Procedure, shortened: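 Concentration-response data were obtained by luminescence after 5 min with Nano-Glo substrate at 1:100. The enzyme was diluted S16 NLuc-expressing cell medium, preincubated with compound for 15 min at RT. Curves were fitted with a 4-parameter Hill model.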

[8] = Primary redox qHTS assay for identification of artifact compounds. (AID 1845223)
Procedure, shortened: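 Amplex Red (25 uM) and HRP (250 mU/mL) in HBSS, with compounds for 15 min, then 250 uM DTT for 30 min, room temperature, dark. Fluorescence 525/598 nm read; normalized to DMSO and 10 uM DA3003; Hill fit.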

NC(=O)CN1CCCC1=O
outcome [1]: inactive | outcome [2]: inactive | Potency [3]: inactive

Nc1ccccc1C(=O)OCC(O)CO (centres undefined)
outcome [2]: inactive | Potency [3]: inactive

N#Cc1nn(-c2c(Cl)cc(C(F)(F)F)cc2Cl)c(N)c1S(=O)C(F)(F)F (centres undefined)
outcome [2]: inactive | Potency [3]: inactive

CCC1(c2cccc(O)c2)CCCCN(C)C1 (centres undefined)
outcome [2]: inactive | Potency [3]: inactive

Cc1cccc(Cc2cnc[nH]2)c1C
outcome [2]: inactive | Potency [3]: inactive

COP(=O)(OC)OC=C(Cl)Cl
outcome [2]: inactive | Potency [3]: inactive

Clc1ccc(CSC(Cn2ccnc2)c2ccc(Cl)cc2Cl)cc1 (centres undefined)
outcome [2]: inactive | Potency [3]: inactive

CC(Cc1ccccc1)NCc1ccccc1Cl (centres undefined)
outcome [2]: inactive | Potency [3]: inactive

COC(=O)C1=CCCN(C)C1
outcome [1]: inactive | outcome [2]: inactive | Potency [3]: inactive | Potency [4]: inactive

O=C(CCCN1CCC(n2c(=O)[nH]c3ccccc32)CC1)c1ccc(F)cc1
outcome [2]: inactive | Potency [3]: inactive

C[C@]12Cc3nonc3C[C@@H]1CC[C@@H]1[C@@H]2CC[C@@]2(C)[C@H]1CC[C@]2(C)O
outcome [2]: inactive | Potency [3]: inactive

CN(C)C(=O)Oc1cc(OC(=O)N(C)C)cc(C(O)CNC(C)(C)C)c1 (centres undefined)
outcome [2]: inactive | Potency [3]: inactive

C=CC[C@]1(O)CC[C@H]2[C@@H]3CCC4=CC(=O)CCC4=C3C=C[C@@]21C
outcome [2]: inactive

CC[C@]1(O)CC[C@H]2[C@@H]3CCC4=CCCC[C@@H]4[C@H]3CC[C@@]21C
outcome [2]: inactive

COc1ccc(C(=O)N2CCCC2=O)cc1
outcome [1]: inactive | outcome [2]: inactive | Potency [3]: inactive | Potency [4]: inactive

CC(C)C(Br)C(=O)NC(N)=O (centres undefined)
outcome [2]: inactive | Potency [3]: inactive

Cc1ccc([N+](=O)[O-])[c]2c1[O][Hg]2
Potency [3]: inactive

O=C(N[C@H]1N=C(c2ccccc2F)c2cccc3c2N(CC3)C1=O)c1cc2ccccc2[nH]1
outcome [2]: inactive | outcome [5]: inactive | outcome [6]: inactive | outcome [7]: inactive | outcome [8]: inactive

CC(C(O)c1ccccc1)N(C)C/C=C/c1ccccc1 (centres undefined)
outcome [2]: inactive | Potency [3]: inactive

CC(CC(C(N)=O)(c1ccccc1)c1ccccc1)N(C)C (centres undefined)
outcome [2]: inactive | Potency [3]: inactive

Cc1ccc(N=CN(C)C=Nc2ccc(C)cc2C)c(C)c1
outcome [2]: inactive | Potency [3]: inactive

CC1COC2(c3ccccc3Cl)c3cc(Cl)ccc3NC(=O)CN12 (centres undefined)
outcome [2]: inactive | Potency [3]: inactive
